Values without a mark were called inactive.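 Rule for the calls, unless noted: active = compound whose remaining NAD level is above about 45 nM (limit read from the data); inactive = the rest.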 Peptide text beside a SMILES is read from it.

The target of experiment [1] is NAD(+) hydrolase SARM1 (Homo sapiens) (UniProt Q6SZW1). Nature of the experiment: blocking NAD cleavage by SARM1 SAM-TIR – cell lysate, NAD-Glo luminescence (AID 1508614).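 Note: higher remaining NAD means stronger inhibition of SARM1 NADase.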 The note with it: SAM-TIR HEK293T lysate NADase, at 1 µM, stronger effect = higher value.
Chain of NAD(+) hydrolase SARM1 (Homo sapiens) (Q6SZW1 whole entry, looked up, the tested form may be a part): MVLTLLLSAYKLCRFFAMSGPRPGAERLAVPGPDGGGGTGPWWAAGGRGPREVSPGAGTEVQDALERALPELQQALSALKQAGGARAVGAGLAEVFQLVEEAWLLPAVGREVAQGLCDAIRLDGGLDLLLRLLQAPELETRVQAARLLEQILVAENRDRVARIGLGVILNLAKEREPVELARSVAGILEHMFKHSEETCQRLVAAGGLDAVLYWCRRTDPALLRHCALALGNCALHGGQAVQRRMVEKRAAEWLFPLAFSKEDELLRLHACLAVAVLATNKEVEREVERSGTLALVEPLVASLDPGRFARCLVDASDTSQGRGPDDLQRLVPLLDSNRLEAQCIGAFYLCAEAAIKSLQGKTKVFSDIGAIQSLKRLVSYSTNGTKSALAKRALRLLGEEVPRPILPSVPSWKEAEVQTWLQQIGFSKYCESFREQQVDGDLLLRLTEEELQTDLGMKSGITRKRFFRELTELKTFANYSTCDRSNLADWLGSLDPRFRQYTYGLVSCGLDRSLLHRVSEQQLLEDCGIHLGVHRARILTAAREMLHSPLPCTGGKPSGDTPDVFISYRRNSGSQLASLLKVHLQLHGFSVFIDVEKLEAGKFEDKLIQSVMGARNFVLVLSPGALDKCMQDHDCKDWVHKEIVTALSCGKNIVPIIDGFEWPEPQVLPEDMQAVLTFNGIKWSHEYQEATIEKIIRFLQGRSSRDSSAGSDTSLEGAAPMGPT
Experiment [2] concerns the target Mitogen-activated protein kinase 7 (Homo sapiens) (UniProt Q13164). As to the kind of experiment: Gal4-ERK5 driven luciferase induction – cell-based, HTS, primary screen (AID 1508626;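 active = luciferase signal above three times the same-plate solvent-only control wells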;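 note: luciferase driven by Gal4-ERK5 fusion binding five Gal4 sites before minimal TATA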). The conditions noted are these: HeLa Gal4-ERK5 transactivation, 18 h, at 5 µM, stronger effect = higher value.

Chain of Mitogen-activated protein kinase 7 (Homo sapiens) (Q13164 whole entry, looked up, the tested form may be a part): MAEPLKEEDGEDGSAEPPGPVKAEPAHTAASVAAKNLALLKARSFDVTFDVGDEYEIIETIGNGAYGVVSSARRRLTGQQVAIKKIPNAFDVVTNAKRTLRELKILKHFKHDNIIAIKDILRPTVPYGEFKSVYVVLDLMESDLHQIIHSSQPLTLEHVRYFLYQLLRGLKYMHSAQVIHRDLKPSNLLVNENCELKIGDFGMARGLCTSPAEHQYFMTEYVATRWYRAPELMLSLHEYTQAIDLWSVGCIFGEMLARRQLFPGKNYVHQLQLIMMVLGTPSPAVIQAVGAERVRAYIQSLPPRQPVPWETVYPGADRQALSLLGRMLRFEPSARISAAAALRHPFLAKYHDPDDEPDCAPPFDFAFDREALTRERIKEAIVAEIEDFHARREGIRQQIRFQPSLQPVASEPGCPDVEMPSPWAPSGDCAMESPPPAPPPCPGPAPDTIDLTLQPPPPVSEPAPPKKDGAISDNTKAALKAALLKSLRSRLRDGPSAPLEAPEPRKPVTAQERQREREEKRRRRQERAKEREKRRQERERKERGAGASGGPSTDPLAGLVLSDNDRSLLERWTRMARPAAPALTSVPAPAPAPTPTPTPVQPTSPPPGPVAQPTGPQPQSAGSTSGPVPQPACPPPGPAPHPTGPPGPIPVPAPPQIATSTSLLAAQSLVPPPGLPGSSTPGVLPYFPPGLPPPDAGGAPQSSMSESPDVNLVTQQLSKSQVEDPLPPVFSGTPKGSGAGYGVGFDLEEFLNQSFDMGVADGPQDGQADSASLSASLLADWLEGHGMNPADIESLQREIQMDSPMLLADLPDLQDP

With `CCCc1ncc(C[n+]2ccccc2C)c(N)n1`, the remaining NAD in experiment [1] is 10 nM. Further, the luciferase signal in experiment [2] is 52 AU.

Take `NC(N)=NCCN1CCCCCCC1`: the remaining NAD in experiment [1] was 10 nM. Further, in experiment [2], the luciferase signal is 32 AU.

Consider `COc1ccc(NS(=O)(=O)c2ccc(N)cc2)nn1`, for which the remaining NAD in experiment [1] was 10 nM. In addition, the luciferase signal in experiment [2] was 28 AU.

Take `CS(=O)(=O)c1ccc([C@@H](O)[C@@H](CO)NC(=O)C(Cl)Cl)cc1`: the remaining NAD in experiment [1] is 23 nM. Besides, the luciferase signal in experiment [2] was 44 AU.

Regarding `Oc1c(Br)cc(Br)c2cccnc12`, the remaining NAD in experiment [1] is 10 nM. Moreover, in experiment [2], the luciferase signal is 88 AU.

With `C[N+]12CCC(CC1)C(OC(=O)C(O)(c1ccccc1)c1ccccc1)C2` (stereo not given), the remaining NAD in experiment [1] was 10 nM. Further, the luciferase signal in experiment [2] was 48 AU.

Regarding `C[C@@H]1C[C@H]2[C@@H]3CCC4=CC(=O)C=C[C@]4(C)[C@@]3(F)[C@@H](O)C[C@]2(C)[C@@]1(O)C(=O)COP(=O)(O)O`, in experiment [1], the remaining NAD was 10 nM. The luciferase signal in experiment [2] was 32 AU.

`Cc1ccc2c(Cl)cc(Cl)c(O)c2n1`: in experiment [1], the remaining NAD was 10 nM. In addition, the luciferase signal in experiment [2] is 32 AU.

Consider `COC(=O)[C@@H](N)CS`, for which the remaining NAD in experiment [1] was 10 nM. The luciferase signal in experiment [2] was 52 AU.

`NC(=O)NC(=O)Cc1ccccc1`: the remaining NAD in experiment [1] was 10 nM. The luciferase signal in experiment [2] was 160 AU.

Take `Cc1cc(C(C)(C)C)c(O)c(C(C)(C)C)c1`: the remaining NAD in experiment [1] was 10 nM. The luciferase signal in experiment [2] was 20 AU.

Take `CC(N)CCCC(C)(C)O` (stereo not given): the remaining NAD in experiment [1] is 10 nM. In addition, the luciferase signal in experiment [2] was 160 AU.

`Cc1c(C(N)=O)cc([N+](=O)[O-])cc1[N+](=O)[O-]`: the remaining NAD in experiment [1] was 10 nM. Further, in experiment [2], the luciferase signal was 68 AU.

`CC(Cc1cccc(C(F)(F)F)c1)NCCOC(=O)c1ccccc1` (stereo not given): in experiment [1], the remaining NAD is 10 nM. In experiment [2], the luciferase signal is 84 AU.

As for `CCCCCCOc1ccccc1C(N)=O`, the remaining NAD in experiment [1] is 10 nM. For the same compound, the luciferase signal in experiment [2] is 48 AU.

In the case of `CC(=O)NO`, the remaining NAD in experiment [1] is 10 nM. Also, the luciferase signal in experiment [2] was 52 AU.

As to `CCCCOc1ccc(C(=O)CCN2CCCCC2)cc1`, in experiment [1], the remaining NAD is 10 nM. Further, the luciferase signal in experiment [2] was 40 AU.

`CN1CCCN=C1COC(=O)C(O)(c1ccccc1)C1CCCCC1` (stereo not given): the remaining NAD in experiment [1] is 10 nM. Further, in experiment [2], the luciferase signal is 80 AU.

With `CCOc1ccc2nc3cc(N)ccc3c(N)c2c1`, in experiment [1], the remaining NAD is 10 nM. Also, the luciferase signal in experiment [2] was 32 AU.

Consider `CC(=O)OCC(=O)[C@H]1CC[C@H]2[C@@H]3CCC4=CC(=O)CC[C@]4(C)[C@H]3CC[C@]12C`, for which the remaining NAD in experiment [1] is 10 nM. Besides, the luciferase signal in experiment [2] was 60 AU.

`OCc1ccccc1O`: in experiment [1], the remaining NAD is 10 nM. Besides, the luciferase signal in experiment [2] is 28 AU.

On to `O=C1C(O)=C(O)C(=O)C(O)=C1O`, for which, in experiment [1], the remaining NAD was 10 nM. Besides, in experiment [2], the luciferase signal was 20 AU.

Take `O=c1oc2cc(O)ccc2s1`: in experiment [1], the remaining NAD was 10 nM. In experiment [2], the luciferase signal is 56 AU.

`CCCCOc1ccc(OCCCN2CCOCC2)cc1`: the remaining NAD in experiment [1] is 10 nM. Besides, the luciferase signal in experiment [2] is 36 AU.

Turning to `CCN1CCCC(OC(=O)C(c2ccccc2)c2ccccc2)C1` (stereo not given), in experiment [1], the remaining NAD is 10 nM. In addition, the luciferase signal in experiment [2] was 64 AU.

With `Nc1ccc(S(=O)(=O)Nc2cnc3ccccc3n2)cc1`, the remaining NAD in experiment [1] was 10 nM. Besides, in experiment [2], the luciferase signal was 84 AU.

`O=C1OCCN1/N=C/c1ccc([N+](=O)[O-])o1`: the remaining NAD in experiment [1] was 10 nM. Further, the luciferase signal in experiment [2] was 56 AU.

For `Cc1cc(C2CCCCC2)n(O)c(=O)c1`, the remaining NAD in experiment [1] is 10 nM. For the same compound, the luciferase signal in experiment [2] is 52 AU.

Regarding `CCCCOc1cc(C(=O)NCCN(CC)CC)c2ccccc2n1`, the remaining NAD in experiment [1] was 10 nM. Also, the luciferase signal in experiment [2] is 40 AU.

As to `CC1(C)OC(=O)NC1=O`, the remaining NAD in experiment [1] was 10 nM. In experiment [2], the luciferase signal is 64 AU.

For the compound `Cc1nnc(NS(=O)(=O)c2ccc(N)cc2)s1`, the remaining NAD in experiment [1] was 10 nM. Besides, the luciferase signal in experiment [2] is 184 AU.

As for `Cc1cc(CC(=O)O)n(C)c1C(=O)c1ccc(Cl)cc1`, the remaining NAD in experiment [1] was 10 nM. The luciferase signal in experiment [2] is 96 AU.

Take `COc1cc(NS(=O)(=O)c2ccc(N)cc2)ncn1`: the remaining NAD in experiment [1] is 10 nM. Moreover, in experiment [2], the luciferase signal was 44 AU.

As to `CN1CCN(C(c2ccccc2)c2ccccc2)CC1`, the remaining NAD in experiment [1] is 10 nM. The luciferase signal in experiment [2] was 124 AU.

On to `CO/N=C1\CN(c2nc3c(cc2F)c(=O)c(C(=O)O)cn3C2CC2)CC1CN` (stereo not given), for which the remaining NAD in experiment [1] is 10 nM. Further, the luciferase signal in experiment [2] is 40 AU.

As to `O=C(O)c1cc(=O)c2ccccc2o1`, the remaining NAD in experiment [1] was 10 nM. The luciferase signal in experiment [2] was 52 AU.

Take `CC(=O)OCC(=O)[C@@]1(O)[C@H](OC(C)=O)C[C@H]2[C@@H]3CCC4=CC(=O)C=C[C@]4(C)[C@@]3(F)[C@@H](O)C[C@@]21C`: the remaining NAD in experiment [1] was 10 nM. For the same compound, the luciferase signal in experiment [2] is 96 AU.

Turning to `CC(N)C(=O)OC(C)(C)Cc1ccc(Cl)cc1` (stereo not given), the remaining NAD in experiment [1] was 10 nM. In addition, the luciferase signal in experiment [2] is 92 AU.

For `CCN(CC)CCNC(=O)COc1ccc(OC)cc1`, in experiment [1], the remaining NAD is 10 nM. Also, in experiment [2], the luciferase signal was 72 AU.

In the case of `CC(C(=O)O)c1ccc2c(c1)[nH]c1ccc(Cl)cc12` (stereo not given), the remaining NAD in experiment [1] is 10 nM. Further, in experiment [2], the luciferase signal was 16 AU.

On to `COc1ccc(C(=O)CC(=O)c2ccc(C(C)(C)C)cc2)cc1`, for which the remaining NAD in experiment [1] was 10 nM. Moreover, the luciferase signal in experiment [2] was 44 AU.

Turning to `Oc1ccc(Cl)c2cccnc12`, the remaining NAD in experiment [1] was 10 nM. Besides, in experiment [2], the luciferase signal was 60 AU.

Turning to `O=c1cc[nH]c(=S)[nH]1`, the remaining NAD in experiment [1] was 10 nM. Also, the luciferase signal in experiment [2] is 100 AU.

Consider `CC(=O)Nc1cccc(O)c1`, for which the remaining NAD in experiment [1] is 10 nM. Besides, in experiment [2], the luciferase signal was 64 AU.

As for `COC(=O)[C@H](Cc1ccccc1)NC(=O)[C@@H](N)CC(=O)O` (H-Asp-Phe-OMe), the remaining NAD in experiment [1] was 10 nM. Further, in experiment [2], the luciferase signal is 36 AU.

`CO[C@@]1(NC(=O)C(C(=O)O)c2ccc(O)cc2)C(=O)N2C(C(=O)O)=C(CSc3nnnn3C)CO[C@@H]21` (stereo not given in full): in experiment [1], the remaining NAD is 10 nM. For the same compound, the luciferase signal in experiment [2] is 32 AU.

`Cc1ccnc(NS(=O)(=O)c2ccc(N)cc2)n1`: in experiment [1], the remaining NAD is 10 nM. Further, the luciferase signal in experiment [2] is 68 AU.

`Cc1cc(C)nc(NS(=O)(=O)c2ccc(N)cc2)n1`: the remaining NAD in experiment [1] was 10 nM. Moreover, the luciferase signal in experiment [2] is 36 AU.

For the compound `O=C(COc1ccc(Cl)cc1)N1CCN(Cc2ccc3c(c2)OCO3)CC1`, in experiment [1], the remaining NAD is 10 nM. Moreover, the luciferase signal in experiment [2] was 84 AU.

Take `CN1[C@@H]2CC[C@H]1CC(OC(=O)C(O)c1ccccc1)C2` (stereo not given in full): the remaining NAD in experiment [1] is 10 nM. For the same compound, the luciferase signal in experiment [2] is 40 AU.

Take `COc1cccc(OC)c1C(=O)N[C@@H]1C(=O)N2[C@@H]1SC(C)(C)[C@@H]2C(=O)O`: in experiment [1], the remaining NAD was 10 nM. The luciferase signal in experiment [2] is 32 AU.

In the case of `CCC[C@H](N[C@@H](C)C(=O)N1[C@H](C(=O)O)C[C@@H]2CCCC[C@@H]21)C(=O)OCC`, the remaining NAD in experiment [1] is 10 nM. Further, the luciferase signal in experiment [2] was 156 AU.

Turning to `C[C@H](N)[C@H](O)c1cccc(O)c1`, in experiment [1], the remaining NAD is 10 nM. In experiment [2], the luciferase signal was 40 AU.

Turning to `COCCCOc1cc(C[C@@H](C[C@H](N)[C@@H](O)C[C@H](C(=O)NCC(C)(C)C(N)=O)C(C)C)C(C)C)ccc1OC`, the remaining NAD in experiment [1] was 10 nM. Besides, in experiment [2], the luciferase signal was 68 AU.

In the case of `Cc1c(N(C)CS(=O)(=O)O)c(=O)n(-c2ccccc2)n1C`, in experiment [1], the remaining NAD is 10 nM. In experiment [2], the luciferase signal is 40 AU.

Regarding `CCN(CC)CCOC(=O)C(c1ccccc1)c1ccccc1`, the remaining NAD in experiment [1] was 10 nM. Besides, the luciferase signal in experiment [2] is 84 AU.

In the case of `Cc1ccsc1/C=C/C1=NCCCN1C`, the remaining NAD in experiment [1] was 10 nM. For the same compound, the luciferase signal in experiment [2] is 88 AU.

Take `Nc1ncnc2c1ncn2[C@@H]1O[C@H](CO)[C@@H](O)[C@H]1O`: the remaining NAD in experiment [1] was 10 nM. Moreover, the luciferase signal in experiment [2] was 112 AU.

On to `CCCCC(=O)O[C@]1(C(=O)CO)[C@@H](C)C[C@H]2[C@@H]3CCC4=CC(=O)C=C[C@]4(C)[C@@]3(F)[C@@H](O)C[C@@]21C`, for which the remaining NAD in experiment [1] was 10 nM. The luciferase signal in experiment [2] was 80 AU.

Turning to `COc1c2occc2c(OC)c2c(=O)cc(C)oc12`, the remaining NAD in experiment [1] was 10 nM. Moreover, the luciferase signal in experiment [2] was 80 AU.
